# According to the supplement of paper PMC12282887:
# Structures can show the parent of a compound that is named as a salt. ± gives the standard deviation of the averaged measurements.
# Key:
# Test in all cases: promoter activity interaction Z-score (Lux/OD deviation from empty-vector control); higher = stronger promoter induction by the compound
# [1] = tested on: E. coli BW25113 acrABp lux reporter
# Method in brief: (§1)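 E. coli BW25113 luxCDABE reporter strains grew at 37°C in 40 µl LB Lennox in 384-well plates, with OD600 and luminescence read every 30 min for 12 h. After integration over 0–8 h for wild type or 1–9 h for deletion strains, wells under 10% of the median growth value were removed. Each score is the Z-transformed residual of growth-normalised luminescence fitted against a control.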
# [2] = tested on: E. coli BW25113 marRABp lux reporter
# Method in brief: as §1
# [3] = tested on: E. coli BW25113 micFp lux reporter
# Method in brief: as §1
# [4] = tested on: E. coli BW25113 ompFp lux reporter
# Method in brief: as §1
# [5] = tested on: E. coli BW25113 robp lux reporter
# Method in brief: as §1
# [6] = tested on: E. coli BW25113 soxSp lux reporter
# Method in brief: as §1
# [7] = tested on: E. coli BW25113 tolCp lux reporter
# Method in brief: as §1
# [8] = 28.9 µg/ml, genetic background: wild type
# [9] = 28.9 µg/ml, genetic background: ΔmarA
# [10] = 28.9 µg/ml, genetic background: Δrob
# [11] = 28.9 µg/ml, genetic background: ΔsoxS
# [12] = 57.7 µg/ml, genetic background: wild type
# [13] = 57.7 µg/ml, genetic background: ΔmarA
# [14] = 57.7 µg/ml, genetic background: Δrob
# [15] = 57.7 µg/ml, genetic background: ΔsoxS
# [16] = 115.5 µg/ml, genetic background: wild type
# [17] = 115.5 µg/ml, genetic background: ΔmarA
# [18] = 115.5 µg/ml, genetic background: Δrob
# [19] = 115.5 µg/ml, genetic background: ΔsoxS
# [20] = 230.9 µg/ml, genetic background: wild type
# [21] = 230.9 µg/ml, genetic background: ΔmarA
# [22] = 230.9 µg/ml, genetic background: Δrob
# [23] = 230.9 µg/ml, genetic background: ΔsoxS
smiles,measurement,setting,value
O=C(O)COCCN1CCN(C(c2ccccc2)c2ccc(Cl)cc2)CC1 (configuration not stated) [Cetirizine dihydrochloride],promoter activity interaction Z-score,[1]; [8],0.153 ± 0.22
same,promoter activity interaction Z-score,[1]; [9],-0.276 ± 0.91
same,promoter activity interaction Z-score,[1]; [10],0.0774 ± 0.078
same,promoter activity interaction Z-score,[1]; [11],0.344 ± 0.22
same,promoter activity interaction Z-score,[1]; [12],0.202 ± 0.41
same,promoter activity interaction Z-score,[1]; [13],-0.0899 ± 0.93
same,promoter activity interaction Z-score,[1]; [14],-0.297 ± 0.33
same,promoter activity interaction Z-score,[1]; [15],0.424 ± 0.48
same,promoter activity interaction Z-score,[1]; [16],-0.397 ± 0.14
same,promoter activity interaction Z-score,[1]; [17],-0.531 ± 0.29
same,promoter activity interaction Z-score,[1]; [18],-0.491 ± 0.057
same,promoter activity interaction Z-score,[1]; [19],-0.239 ± 0.68
same,promoter activity interaction Z-score,[1]; [20],-0.0515 ± 0.05
same,promoter activity interaction Z-score,[1]; [21],-0.913 ± 0.67
same,promoter activity interaction Z-score,[1]; [22],-0.435 ± 0.21
same,promoter activity interaction Z-score,[1]; [23],-0.388 ± 0.13
same,promoter activity interaction Z-score,[2]; [8],-0.0717 ± 0.029
same,promoter activity interaction Z-score,[2]; [9],0.0437 ± 0.062
same,promoter activity interaction Z-score,[2]; [10],0.000338 ± 0.29
same,promoter activity interaction Z-score,[2]; [11],-0.0906 ± 0.0024
same,promoter activity interaction Z-score,[2]; [12],0.151 ± 0.32
same,promoter activity interaction Z-score,[2]; [13],-0.0182 ± 0.02
same,promoter activity interaction Z-score,[2]; [14],-0.17 ± 0.18
same,promoter activity interaction Z-score,[2]; [15],-0.0648 ± 0.1
same,promoter activity interaction Z-score,[2]; [16],-0.301 ± 0.014
same,promoter activity interaction Z-score,[2]; [17],-0.0679 ± 0.12
same,promoter activity interaction Z-score,[2]; [18],-0.391 ± 0.15
same,promoter activity interaction Z-score,[2]; [19],-0.384 ± 0.18
same,promoter activity interaction Z-score,[2]; [20],-0.385 ± 0.034
same,promoter activity interaction Z-score,[2]; [21],-0.279 ± 0.0034
same,promoter activity interaction Z-score,[2]; [22],-0.565 ± 0.14
same,promoter activity interaction Z-score,[2]; [23],-0.389 ± 0.19
same,promoter activity interaction Z-score,[3]; [8],0.013 ± 0.03
same,promoter activity interaction Z-score,[3]; [9],-0.101 ± 0.1
same,promoter activity interaction Z-score,[3]; [10],0.0307 ± 0.16
same,promoter activity interaction Z-score,[3]; [11],-0.145 ± 0.42
same,promoter activity interaction Z-score,[3]; [12],0.36 ± 0.081
same,promoter activity interaction Z-score,[3]; [13],0.049 ± 0.28
same,promoter activity interaction Z-score,[3]; [14],-0.0293 ± 0.15
same,promoter activity interaction Z-score,[3]; [15],0.0699 ± 0.025
same,promoter activity interaction Z-score,[3]; [16],-0.327 ± 0.23
same,promoter activity interaction Z-score,[3]; [17],0.145 ± 0.13
same,promoter activity interaction Z-score,[3]; [18],0.0776 ± 0.1
same,promoter activity interaction Z-score,[3]; [19],0.0293 ± 0.34
same,promoter activity interaction Z-score,[3]; [20],-0.141 ± 0.27
same,promoter activity interaction Z-score,[3]; [21],-0.0442 ± 0.057
same,promoter activity interaction Z-score,[3]; [22],0.195 ± 0.18
same,promoter activity interaction Z-score,[3]; [23],0.145 ± 0.13
same,promoter activity interaction Z-score,[4]; [8],0.228 ± 0.026
same,promoter activity interaction Z-score,[4]; [9],0.523 ± 0.32
same,promoter activity interaction Z-score,[4]; [10],0.79 ± 0.32
same,promoter activity interaction Z-score,[4]; [11],0.079784 ± 6.4e-05
same,promoter activity interaction Z-score,[4]; [12],0.523 ± 0.44
same,promoter activity interaction Z-score,[4]; [13],0.651 ± 0.083
same,promoter activity interaction Z-score,[4]; [14],0.368 ± 0.14
same,promoter activity interaction Z-score,[4]; [15],-0.205 ± 0.16
same,promoter activity interaction Z-score,[4]; [16],-0.463 ± 0.064
same,promoter activity interaction Z-score,[4]; [17],-0.0368 ± 0.095
same,promoter activity interaction Z-score,[4]; [18],-0.449 ± 0.31
same,promoter activity interaction Z-score,[4]; [19],-0.656 ± 0.25
same,promoter activity interaction Z-score,[4]; [20],0.136 ± 0.46
same,promoter activity interaction Z-score,[4]; [21],0.203 ± 0.1
same,promoter activity interaction Z-score,[4]; [22],-0.688 ± 0.7
same,promoter activity interaction Z-score,[4]; [23],-0.667 ± 0.25
same,promoter activity interaction Z-score,[5]; [8],-0.0279 ± 0.081
same,promoter activity interaction Z-score,[5]; [9],0.621 ± 0.13
same,promoter activity interaction Z-score,[5]; [10],0.0745 ± 0.28
same,promoter activity interaction Z-score,[5]; [11],-0.318 ± 0.5
same,promoter activity interaction Z-score,[5]; [12],0.609 ± 0.057
same,promoter activity interaction Z-score,[5]; [13],0.466 ± 0.37
same,promoter activity interaction Z-score,[5]; [14],-0.327 ± 0.31
same,promoter activity interaction Z-score,[5]; [15],0.0119 ± 0.7
same,promoter activity interaction Z-score,[5]; [16],-0.592 ± 0.34
same,promoter activity interaction Z-score,[5]; [17],0.00802 ± 0.12
same,promoter activity interaction Z-score,[5]; [18],-0.339 ± 0.12
same,promoter activity interaction Z-score,[5]; [19],-0.844 ± 0.1
same,promoter activity interaction Z-score,[5]; [20],-0.359 ± 0.2
same,promoter activity interaction Z-score,[5]; [21],-0.425 ± 0.43
same,promoter activity interaction Z-score,[5]; [22],-1.18 ± 0.85
same,promoter activity interaction Z-score,[5]; [23],-0.876 ± 0.55
same,promoter activity interaction Z-score,[6]; [8],0.227 ± 0.035
same,promoter activity interaction Z-score,[6]; [9],0.219 ± 0.05
same,promoter activity interaction Z-score,[6]; [10],0.143 ± 0.03
same,promoter activity interaction Z-score,[6]; [11],0.36 ± 0.29
same,promoter activity interaction Z-score,[6]; [12],0.625 ± 0.26
same,promoter activity interaction Z-score,[6]; [13],0.233 ± 0.067
same,promoter activity interaction Z-score,[6]; [14],0.113 ± 0.061
same,promoter activity interaction Z-score,[6]; [15],0.411 ± 0.45
same,promoter activity interaction Z-score,[6]; [16],0.0448 ± 0.13
same,promoter activity interaction Z-score,[6]; [17],0.311 ± 0.1
same,promoter activity interaction Z-score,[6]; [18],0.108 ± 0.041
same,promoter activity interaction Z-score,[6]; [19],0.145 ± 0.43
same,promoter activity interaction Z-score,[6]; [20],0.0238 ± 0.4
same,promoter activity interaction Z-score,[6]; [21],0.289 ± 0.11
same,promoter activity interaction Z-score,[6]; [22],0.127 ± 0.06
same,promoter activity interaction Z-score,[6]; [23],-0.0281 ± 0.68
same,promoter activity interaction Z-score,[7]; [8],-0.028 ± 0.45
same,promoter activity interaction Z-score,[7]; [9],0.994 ± 0.066
same,promoter activity interaction Z-score,[7]; [10],0.083 ± 0.48
same,promoter activity interaction Z-score,[7]; [11],0.251 ± 1.2
same,promoter activity interaction Z-score,[7]; [12],1.49 ± 0.11
same,promoter activity interaction Z-score,[7]; [13],0.225 ± 0.61
same,promoter activity interaction Z-score,[7]; [14],0.369 ± 1.3
same,promoter activity interaction Z-score,[7]; [15],-0.607 ± 0.17
same,promoter activity interaction Z-score,[7]; [16],0.247 ± 0.057
same,promoter activity interaction Z-score,[7]; [17],-0.0757 ± 0.41
same,promoter activity interaction Z-score,[7]; [18],0.295 ± 0.29
same,promoter activity interaction Z-score,[7]; [19],-0.698 ± 0.023
same,promoter activity interaction Z-score,[7]; [20],0.059 ± 0.6
same,promoter activity interaction Z-score,[7]; [21],-0.764 ± 0.4
same,promoter activity interaction Z-score,[7]; [22],-0.176 ± 0.18
same,promoter activity interaction Z-score,[7]; [23],0.432 ± 0.65
